# Active and inactive are the calls of the source.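 How the source made its calls: active means viability at or below 10% of carrier control in both of two separate runs; inconclusive means viability at or below 10% in only one of the two runs; inactive means the rest.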
# Test: reduced viability of SK-BR-3 breast cancer cells – cell-based, 24 h, human, pilot screen (AID 572);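 further: compound exposure lasted between 18 and 24 h rather than exactly 24 h; 100% = carrier-treated control wells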
# Conditions: SK-BR-3 viability, CellTiter-Glo luminescence, at 10 µM, active compounds read low
row,Compound,viability
1,Cc1ccc2c(c1C)NC(C(=O)O)C1CC=CC21 (stereo not given),91% (inactive)
2,Cc1cc(C)cc(OCC(=O)NC2=NCCS2)c1,100% (inactive)
3,COc1cccc(NS(=O)(=O)c2ccc3[nH]cc(C(=O)NC4CC4)c(=O)c3c2)c1,101% (inactive)
4,COc1ccc(OC)c(NC(=O)C2C3CC4OC(=O)C2C4C3)c1 (stereo not given),103% (inactive)
5,CN(C)C(=O)COc1ccc2cc(-c3ccccc3)c(=O)oc2c1,93% (inactive)
6,CC1CN(CC(O)COc2ccccc2C(C)(C)C)CC(C)O1 (stereo not given),130% (inactive)
7,CN(C)CCCN1c2ccccc2CCc2ccc(Cl)cc21,78% (inactive)
8,COc1ccc(NC(=O)c2oc3ccccc3c2NC(=O)c2ccco2)cc1,90% (inactive)
9,CC1(C)SC2[C@H](NC(=O)C(NC(=O)N3CCNC3=O)c3ccccc3)C(=O)N2C1C(=O)O (stereo not given in full),107% (inactive)
10,CC(=O)OC1CSc2nc3ccccc3n2C1 (stereo not given),84% (inactive)
11,O=S(=O)(NCC1CCCO1)c1ccc2c(c1)OCCO2 (stereo not given),128% (inactive)
12,O=c1c2ccccc2c(/C=N/n2cnnc2)c(O)n1-c1ccccc1,84% (inactive)
13,COc1ccc(C2=CC(=O)OC3(CCCCC3)O2)cc1,97% (inactive)
14,CCCC1(C(=O)OC)NC(c2cc(OC)c(OC)c(OC)c2)C2C(=O)N(CC)C(=O)C21 (stereo not given),67% (inactive)
15,C#CCN(C)Cc1ccccc1,96% (inactive)
16,CCOC(=O)CSc1nc2sc(C)c(C)c2c(=O)[nH]1,98% (inactive)
17,c1coc(CN(Cc2cccs2)Cc2nnnn2C2CCCCC2)c1,74% (inactive)
18,CCn1cnc2sc(C(=O)Nc3ccc4c(c3)OCO4)c(C)c2c1=O,107% (inactive)
19,COc1ccc(CCN(Cc2cc3cccc(C)c3[nH]c2=O)C(=O)N2CCCC2)cc1OC,106% (inactive)
20,COCCCNC(=O)C1CCN(C(=O)Nc2ccc(Cl)cc2)CC1,131% (inactive)

row,Compound,viability
1,CC1(C)CC(=O)C(C=NC(CCC(N)=O)C(=O)O)=C(O)C1 (stereo not given),96% (inactive)
2,O=c1c(O)c(-c2ccc(O)cc2O)oc2cc(O)cc(O)c12,94% (inactive)
3,CNC(=O)OC(C)CNS(=O)(=O)c1ccc(C)cc1 (stereo not given),60% (inactive)
4,Cc1ccc(S(=O)(=O)N2CCN(c3nc(C(C)C)c4c(c3C#N)CC(C)(C)OC4)CC2)cc1,65% (inactive)
5,Cc1ccc(Cl)cc1N1CCN(C(=O)CN2C(=O)c3cccc4cccc2c34)CC1,94.5% (inactive)
6,Cc1ccc2c(CC(=O)OCc3csc(C)n3)coc2c1,106% (inactive)
7,CC(C)(C)n1ncc2c(=O)n(CC(=O)NCc3ccccc3)cnc21,90% (inactive)
8,COc1ccc(OCC(=O)Nc2ccc(N3CCOCC3)c(Cl)c2)cc1,99% (inactive)
9,O=C(Nc1ccccc1-c1ccccc1)NC1CCN(C(=O)N2CCOCC2)CC1,108% (inactive)
10,O=C1[C@@H]2C(c3ccccc3Cl)=NO[C@@H]2C(=O)N1Cc1ccccc1,96% (inactive)
11,CC(=O)c1ccc(NC(=O)CCc2c(C)nc3ncnn3c2C)cc1,100% (inactive)
12,Cc1nc2scc(-c3ccco3)c2c(=O)n1/N=C/N(C)C,87% (inactive)
13,O=C(O)c1ccc(COc2ccc(Cl)cc2)o1,92% (inactive)
14,Cn1cc(C(=O)NC2CCCCCCC2)c(=O)c2cc(S(=O)(=O)N3CCCC3)ccc21,76.5% (inactive)
15,Cc1ccc(C2=N/C(=C/N3CCOCC3)C(=O)O2)cc1,84% (inactive)
16,CCc1ccccc1NC(=O)C(CC)Sc1nc2cc3c(cc2c(=O)n1Cc1ccco1)OCO3 (stereo not given),95.5% (inactive)
17,Cc1cc(C(=O)NCc2cccnc2)no1,77% (inactive)
18,Cc1cc(/C=N\O)c(C)n1-c1ccncc1,120% (inactive)
19,O=C(Cn1c(=O)n(CC2CCCO2)c(=O)c2ccccc21)c1ccccc1 (stereo not given),121% (inactive)
20,O=C(c1ccco1)N1CCN(CC2CC3C=CC2C3)CC1 (stereo not given),91% (inactive)
